Source: PubChem BioAssay (National Center for Advancing Translational Sciences (NCATS))
Lassa entry inh: qHTS for Inhibitors of binding or entry into cells for Lassa Virus. Lassa virus pseudotype entry inhibition, cell reporter. Potency, µM (titrated, usually from 37.9 µM), inactives show at the highest dose activity change, negative = inhibition, most hits filed as inhibitors. 300,000 tested, 1.2% active. AID 540256, 2011; calls by dose curve; tested in HEK293 cells; note: nearly all actives have a fitted effect of over 50% in size
HCV inhibitor: qHTS Assay for Inhibitors of Hepatitis C Virus (HCV); Huh7.5.1 HCVcc-Cre infection, luciferase reporter, 44 h; Potency, µM (top dose mostly 41.8 µM), for the others: at the top dose activity change, negative = inhibition, hits mostly inhibitors; 340,000 tested, 3.4% active; AID 651820, 2012
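Seed cells (1,000/well) for 4 h; treat with compound and infect with HCVcc-Cre, moi about 0.5. Incubate 44 h, then detect luciferase activity.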
MARV entry inh: qHTS for inhibitors of binding or entry into cells for Marburg Virus; Potency, µM (titrated, usually from 37.8 µM), inactives show at the top dose activity change, negative = inhibition, most hits filed as inhibitors; Marburg virus pseudotyped entry inhibition, cell reporter; 300,000 tested, 1.8% active; calls by dose curve; tested in HEK293 cells
Sm TGR inh: qHTS Assay for the Inhibitors of Schistosoma Mansoni Peroxiredoxins | purified TGR, DTNB reduction, TNB absorbance 405 nm | Potency, µM (titrated, usually from 114 µM), for the others: top-dose activity change, negative = inhibition, hits mostly inhibitors | 360,000 tested, 3% active | AID 485364, 2010 | Schistosoma mansoni thioredoxin glutathione reductase (TGR), Q962Y6; note: nearly all actives have a fitted effect of over 60% in size
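First, TGR (20 nM dispensed) and NADPH were mixed with compound. Second, a 15 min room-temperature incubation followed. Third, further NADPH and then DTNB were added to start the reaction. Finally, TNB absorbance was monitored kinetically.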
RE007 growth inh: qHTS Assay for Inhibitors of the HIV-1 protein Vpr | S. pombe RE007 Vpr strain, BacTiter-Glo ATP luminescence, 24 h | AID 651644, 2012 | Potency, µM (highest dose often 92.2 µM), without a hit: at the top dose activity change, negative = less growth, hits mostly inhibitors | 360,000 tested, 0.21% active; active = well fitted falling curve with a large enough effect; inconclusive = small, poorly fitted or top-dose-only effect; inactive = no such curve, though single readings can be large or run the other way; note: nearly all actives have a fitted effect of over 50% in size
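Fission yeast RE007 carrying one integrated HIV-1 vpr copy, seeded at OD 0.01 in PMG+AL medium with 23 nL pinned compound. Grown 24 h at 30 degrees; viability read by BacTiter-Glo luminescence after 5 min.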
FMDV antiviral: High Throughput Screening for Foot and Mouth Disease Virus Antivirals; FMDV antiviral cell-based qHTS; Potency, µM (titrated, usually from 57.9 µM), for the others: at the highest dose activity change, negative = inhibition, most hits filed as inhibitors; 410,000 tested, 1.2% active; calls by dose curve; tested in HEK293T cells; note: read-out not given here; nearly all actives have a fitted effect of over 45% in size
An asterisk follows results filed as active; u = inconclusive; x = no result given; [ ] = another dose, or the depositor's remark. Shown are actives, neighbours in structure and some others; about 7.2% of the full set was active somewhere. Unless noted, calls come from the whole dose curve; as a rule, active = well fitted curve in the direction sought with a large enough effect; inconclusive = small, poorly fitted or top-dose-only effect, or another doubt; inactive = no such curve, though single readings can be large; an effect the other way counts as inactive or inconclusive. % is set by controls: 0 for no effect and ±100 for the full control effect; potency is the fitted concentration of half-maximal effect.

SMILES	Lassa entry inh	HCV inhibitor	MARV entry inh	Sm TGR inh	RE007 growth inh	FMDV antiviral
O=C(C(=NNc1ccccc1)C(=S)Nc1ccccc1)c1ccccc1	x	x	x	x	-0.7%	-18.2%
O=C(NCc1ccccc1F)C1CCCN(S(=O)(=O)c2ccc(-n3cnnn3)cc2)C1 (configuration not stated)	-15.5%	3.3%	7.5%[46.1 µM]	-8.3%	-7.0%	u
O=C(O)C[C@@H]1C(=O)O[C@@H]2C(COC(=O)c3cc(O)c(O)c(O)c3)O[C@@H](OC(=O)c3cc(O)c(O)c(O)c3)[C@@H](OC(=O)c3cc(O)c(O)c4c3[C@H]1[C@H](O)C(=O)O4)[C@H]2OC(=O)c1cc(O)c(O)c(O)c1 (some centres not stated)	x	x	x	15.8µM*	x	x
Cc1oc(-c2ccc(Cl)cc2)nc1CS(=O)CC(=O)N1CCC2(CC1)OCCO2 (configuration not stated)	-10.7%	-17.9%	0.5%	20µM*	-10.7%	-10.4%
CCOC(=O)/C(C#N)=C/c1cc2cc(C)c(C)cc2nc1Cl	-3.0%	-3.6%	-4.4%[46.1 µM]	-29.4%	-3.5%	31.1%
O=C(COc1coc(CN2CCN(c3ccc(F)cc3)CC2)cc1=O)NC1CCCCC1	-1.1%	-18.8%	4.1%	x	5.0%	u
CCCOc1ccc(OC(=O)c2c(-c3ccccc3Cl)noc2C)cc1	-0.9%[46.1 µM]	x	x	-3.1%	x	-7.5%
O=C1Nc2ccc(-c3cccnc3)cc2C1=Cc1cc(Br)c(O)c(Br)c1	12.5µM*	x	x	x	x	x
Cc1ccc(SC[C@H](Cc2ccccc2)N2CCN(C)CCC2=O)cc1	x	-19.3%[8.37 µM]	x	39.8µM*	-17.2%	-9.8%
COc1ccc(CNC(=O)c2ccc3nc(CCc4ccccc4)oc3c2)c(OC)c1	u	x	x	5.9%	x	-7.7%
CCCOc1ccc(C(=O)NNC(=S)NC(=O)CC)cc1	14.6µM*	u	u	-22.2%	-22.8%	-10.7%
CC1Cc2c([nH]c3ccccc23)C2c3ccccc3CN12 (configuration not stated)	u	-31.4%	u	22.4µM*	-7.1%	7.4%
COc1ccccc1C1CN(CC(=O)N2CCC(C(O)c3ccccn3)CC2)Cc2ccccc2O1 (configuration not stated)	x	x	x	x	x	1.6%
O=C(NC(=S)N(CCCCO)C1CCCCC1)c1sc2ccccc2c1Cl	u	-24.3%	13µM*	-15.8%	u	x
COc1ccc(NC(=O)CSC2=Nc3ccccc3C3=NC(Cc4ccccc4)C(=O)N23)cc1 (configuration not stated)	-3.7%[46.1 µM]	x	x	2.0%	x	9.5%
Cc1nc2c(sc3nc(N4CCOCC4)c4c(c32)CC(C)(C)OC4)c(-c2ccc(Cl)cc2)c1C(=O)O	x	12.6µM*	x	16.2%	19.1%	-22.8%
Cc1nn(C)c2c1c(-c1ccccc1)cc(=O)n2Cc1ccccc1C#N	5.4%[46.1 µM]	x	x	-1.7%	x	0.0%
Cc1ccc(C(=O)N2CCN(c3cccc(Cl)c3)CC2)cc1-n1c(C)nc2cccnc21	-18.9%[46.1 µM]	x	x	5.6%	x	u
Cc1nn(-c2ccccc2)c(NC(=O)c2cccs2)c(-c2ccccc2)c1=O	13.1%	-1.2%	19.3%	1.7%	6.5%	1.3%
Oc1ccc(/C=C/c2ccnc3ccccc23)cc1	u	8.91µM*	u	-5.3%	5.5%	42.1%
COc1cc(/C=N/Nc2ccccn2)ccc1OCC(C)C	-4.6%	8.91µM*	u	0.0%	-0.1%	32.8%
Cc1cccc(CCNC(=O)C2CCCN(S(=O)(=O)c3ccc4c(c3)oc(=O)n4C)C2)c1 (configuration not stated)	-18.0%[46.1 µM]	x	6.9%[46.1 µM]	-4.6%	x	-13.0%
Cc1ccc(C)c(CSc2cn(CCNC(=O)c3cccs3)c3ccccc23)c1	u	x	u	9.8%	x	u
CCc1ccc(NC(=O)C(C)OC(=O)c2c(C)nn(Cc3ccccc3)c2Cl)cc1 (configuration not stated)	u	11.2µM*	-22.6%[46.1 µM]	-4.3%	6.1%	u
CCCCOC(=O)c1ccc(NC(=O)c2csnn2)cc1	u	x	u	-8.2%	x	18.6%
SMILES	Lassa entry inh	HCV inhibitor	MARV entry inh	Sm TGR inh	RE007 growth inh	FMDV antiviral
O=C(NCCC1=CCCCC1)c1ccc2c(c1)N(Cc1ccc(F)cc1)C(=O)c1ccccc1S2(=O)=O	u	x	u	-2.1%	x	-21.2%
O=C(c1ccco1)N1CCN(c2nc3ccccc3c(=O)n2-c2ccccc2)CC1	u	21.5%	-28.3%	-17.6%	-1.6%	7.08µM*
COc1cc(NC(=O)c2ccccc2Cl)c2ncccc2c1	x	10µM*	x	0.1%	-14.7%	10.6%
CCOc1ccc(Cn2c(=O)sc3ccccc32)cc1OC	x	10µM*	x	8.9%	-9.6%	-29.8%
COC1CCC(OC2CC(C3(C)CCC4(CC(O)C(C)C(C(C)/C=C(\C)C(=O)C(C)CC(C)C(=O)O)O4)O3)OC3(OC(C4OC(O)(CO)C(C)CC4C)CC3C)C2C)OC1C (configuration not stated)	0.316µM*	0.316µM*	u	x	u	17.8µM*
CCc1nn(CCCC(=O)NCc2cc(Br)ccc2OC)c(=O)c2cc3occc3n12	-6.8%[46.1 µM]	10µM*	u	-4.1%	-4.4%	-14.0%
COc1ccc(Cl)cc1C(Nc1cccnc1)c1ccc2cccnc2c1O (configuration not stated)	u	8.91µM*	11.2µM*	0.1µM*	u	-19.7%
COc1ccc2c(c1)[C@@]1(OCCC=C[C@@H]1C)C(=O)N2Cc1ccc(F)cc1	u	x	27.7%[14.2 µM]	x	x	x
COc1ccc(C2=Nc3ccccc3N(C(=O)c3ccc(C(F)(F)F)cc3)C2C(=O)Nc2c(C)cccc2C)cc1 (configuration not stated)	x	x	x	x	9.0%	-7.6%
O=C(O)c1cccc(Cn2c(Cl)c(/C=N/NC(=O)c3cc4ccccc4cc3O)sc2=O)c1	x	-5.6%	x	31.6µM*	-6.9%	-21.3%
CC(C)N(Cc1ccccc1)S(=O)(=O)c1ccc(-c2cc(C(F)(F)F)on2)s1	-16.2%[46.1 µM]	x	x	1.8%	x	-26.5%
Cc1ccc(NC(=O)Cn2cc(S(=O)(=O)N3CCCC3)c(S(=O)(=O)N3CCCC3)c2)c(C)c1	-1.4%[46.1 µM]	x	x	0.2%	x	-9.7%
CCC(=O)Oc1c(Sc2ccc(Cl)cc2)c(C)nn1C(C)(C)C	-11.1%[46.1 µM]	x	-1.3%[46.1 µM]	-8.8%	x	-25.6%
CCOC(=O)c1ccccc1NC(=O)C1CCN(c2ncnc3sc(C)c(C)c23)CC1	-14.4%	u	2.0%[46.1 µM]	-3.6%	-9.7%	u
CCOC(=O)N1CCN(C(=O)CCc2ccccc2)CC1	x	11.2%	x	8.6%	14.3%	8.2%
O=S(=O)(Nn1c(O)c(C=C2N=c3ccccc3=N2)sc1=S)c1ccccc1	x	-11.2%	x	11.2µM*	1.5%	-8.3%
Cc1[nH]c2ccccc2c1C(O)CN1CCN(c2cccc(C(F)(F)F)c2)CC1 (configuration not stated)	u	-29.7%	u	31.6µM*	-2.9%	u
CN(C)C(CNC(=O)c1ccc(C(=O)c2ccccc2)cc1)c1ccccc1 (configuration not stated)	-27.4%[46.1 µM]	2.7%	u	0.4%	41.8%	14.0%
COc1cccc(-c2nc(CS(=O)CC(=O)N3CCC4(CC3)OCCO4)c(C)o2)c1 (configuration not stated)	-15.4%	7.9%	-6.8%	5.01µM*	1.4%	-3.6%
